In PubChem BioAssay (Tox21):
Inconclusive results are not listed. Unmarked numbers belong to inactive results. Activity calls are given as the source filed them. The call rests on the fitted dose curve; in most records, active means well fitted activation curve with a large enough effect in the repeat runs; inconclusive means weak or mixed curves, or effect the other way; inactive means no such curve, though single readings can be large or run the other way.

test: qHTS assay to identify small molecule agonists of the retinoic acid receptor (RAR) signaling pathway (AID 1159553); conditions: C3RL4 RARE luciferase reporter, agonist, 6 h; series mostly up to 73.3 µM; activation: at the top concentration
Text: National Center for Advancing Translational Sciences [NCATS] NIH Chemical Genomics Center [NCGC] U.S. Environmental Protection Agency [EPA] National Institutes of Environmental Health Sciences [NIEHS] National Toxicology Program [NTP] Assay overview: All-trans Retinoic acid (atRA) is the potent natural metabolite of retinol and plays an important role in normal embryonic development and maintenance of cellular phenotype in adult animals. atRA is the activating ligand for the retinoic acid receptors (RARs) which form heterodimers with retinoid X receptors (RXRs) on the retinoic acid response element (RARE). Through activation of the RAR/RXRs nuclear receptors, atRA regulates the transcription of a large number of protein-coding genes and regulatory RNAs. Intracellular levels of atRA are controlled by the retinol signaling pathway (RSP) that regulates the biosynthesis and catabolism of atRA to maintain physiological levels. Chemicals that interfere with the RSP can cause abnormal intracellular levels of atRA and therefore are potential developmental toxicants. To assess compounds for the potential adverse effect on embryonic development through interfering with retinol signaling, a cell-based RARE luciferase reporter gene assay was used. C3RL4 cell line (OARSA/CFSAN/FDA, Laurel, MD) was used to screen Tox21 10K compound library for identifying activators of the RSP.
Assay Protocol Summary: C3RL4 cells were seeded at 1,000/well in 5 uL of assay medium into white solid 1,536-well tissue culture plates (Greiner Bio-One North America Inc. Monroe, NC) using a Multidrop Combi (Thermo Scientific, Waltham, MA) dispenser. After incubation at 37 C and 5% CO2 for an overnight, 23 nL of compounds dissolved in DMSO, positive control or DMSO only were transferred by a Pintool station (Kalypsys, San Diego, CA). After 6 hr incubation at 37 C and 5% CO2, 5 uL of Amplite Luciferase reagent (AAT Bioquest Inc. Sunnyvale, CA) was added to each assay plate using a Flying Reagent Dispenser (FRD) (Aurora Discovery, San Diego, CA). Luminescence was quantified on a ViewLux plate reader (PerkinElmer, Waltham, MA) after 30 min incubation at room temperature.
On the % scale 0 is the no-effect control and ±100 the full control effect; potency means the concentration at half of the fitted maximal effect.

SMILES | activation | Potency
CNc1c2c(nn1C)CCCC2 | -2.97% | 
CC(C)N(C)C | 19.4% | 
CCCCCCCCCCCCCOC(=O)CCSCCC(=O)OCCCCCCCCCCCCC | -1.59% [at 34.3 µM] | 
Cc1c[nH]c2ccccc12 | 1.27% | 
Cc1ccccc1S(N)(=O)=O | -0.127% | 
Oc1ccc2c(c1)Cc1ccccc1-2 |  | 13.7 µM (active)
CSCC[C@H](NC(=O)[C@H](Cc1c[nH]c2ccccc12)NC(=O)CCNC(=O)OC(C)(C)C)C(=O)N[C@@H](CC(=O)O)C(=O)N[C@@H](Cc1ccccc1)C(N)=O | 2.97% | 
Nc1ccn([C@H]2CS[C@@H](CO)O2)c(=O)n1 | -2.37% | 
Cc1ccc(N(CC2=NCCN2)c2cccc(O)c2)cc1 | -3.7% | 
O=c1[nH]c2cc(C(F)(F)F)c(N3CCOCC3)cc2n(CP(=O)(O)O)c1=O | -2.75% | 
CCCCCC | 0.0878% | 
CCCCCCC(CO)CCCC (stereo not given) | 5.18% | 
O=P(O)(O)Oc1ccccc1 | 0.597% | 
Cc1cc([N+](=O)[O-])ccc1N | 6.52% | 
O=C1CC[C@@H](C(=O)O)N1 | -1.93% | 
COC1CCC=CO1 (stereo not given) | 0.158% [at 94.8 µM] | 
CCCCCCC(O)CCCCCCCCCCC(=O)OC (stereo not given) | 6.23% | 
CCCC(=O)OC(=O)CCC | 0.107% [at 94.8 µM] | 
CCCCCc1ccco1 | 2.81% | 
CCOc1ncc(F)c(=O)[nH]1 | -3.15% | 

SMILES | activation | Potency
CCN(CC)CCOc1ccccc1C(=O)CCc1ccccc1 | 0.106% | 
CCNc1nc(N)nc(Cl)n1 | -0.697% | 
CC(C)C(O)C(C)(C)CO (stereo not given) | 0.276% [at 94.8 µM] | 
O=C(/C=C/c1ccc([N+](=O)[O-])cc1)c1ccccc1 |  | 30.7 µM (active)
CCOC(=O)N1CCC(Nc2ccc(Cl)cc2N)CC1 | 4.03% | 
O=C(NC(Cc1cc(=O)[nH]c2ccccc12)C(=O)O)c1ccc(Cl)cc1 (stereo not given) | 0.302% | 
O=C(O)c1cccc(Oc2ccccc2)c1 | 0.645% | 
COC(OC)OC | -1.65% | 
Cc1cc(CCC(=O)OCCOCCOCCOC(=O)CCc2cc(C)c(O)c(C(C)(C)C)c2)cc(C(C)(C)C)c1O | -3.7% | 
CC(=O)OCCC1CCCCC1 | -1.09% | 
CC(=O)c1ccc[nH]1 | 1.07% | 
CCC(Cl)CC(Cl)C(Cl)C(Cl)C(Cl)C(C)Cl (stereo not given) |  | 0.133 µM (active)
O=C(O)c1ccc(O)cc1O | -0.373% [at 94.8 µM] | 
O=C(O)CO | -0.978% | 
CC(C)(C)NCC(O)COc1cccc2c1C[C@H](O)[C@H](O)C2 (stereo not given in full) | 0.815% | 
C=CCOC(=O)COCCC(C)C | -4.17% | 
CC(C)c1ccc(C#N)cc1 | -1.96% | 
COc1ccc(-c2cc(C(F)F)nn2-c2ccc(S(N)(=O)=O)cc2)cc1F | -7.4% | 
CC(C)(C)CCCCCCOC(=O)c1ccccc1C(=O)OCCCCCCC(C)(C)C | 0.373% | 
CN1C(CSCC(F)(F)F)Nc2cc(Cl)c(S(N)(=O)=O)cc2S1(=O)=O (stereo not given) | -1.48% | 
